Measurements reported in PubChem BioAssay AID624330 (Southern Research Specialized Biocontainment Screening …, 2012).
Out of some 340,000 compounds screened, about 2,100 (0.62%) were called active.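 Rule for the calls: active = first-screen hits whose inhibition reached a set limit at any dose in the follow-up dose series; inconclusive = inhibition above the set first-screen limit but never retested; inactive = the rest.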 Not all results are given here. Potency and affinity values are given separately.

The molecules below were run against Rac GTPase-activating protein 1 (Homo sapiens) (UniProt Q9H0H5) (assay: blockers of MgcRacGAP-driven Rac1 GTP hydrolysis – biochemical, ADP Hunter fluorescence, primary and confirmatory, confirmation (AID 624330;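 note: fluorescence reports GDP produced by GAP-driven GTP hydrolysis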)). Conditions: MgcRacGAP-stimulated Rac1 GTP hydrolysis, at 30 µM, active compounds read high, GST-tagged Rac1 F28L mutant substrate.
Sequence of Rac GTPase-activating protein 1 (Homo sapiens) (Q9H0H5 whole entry, looked up): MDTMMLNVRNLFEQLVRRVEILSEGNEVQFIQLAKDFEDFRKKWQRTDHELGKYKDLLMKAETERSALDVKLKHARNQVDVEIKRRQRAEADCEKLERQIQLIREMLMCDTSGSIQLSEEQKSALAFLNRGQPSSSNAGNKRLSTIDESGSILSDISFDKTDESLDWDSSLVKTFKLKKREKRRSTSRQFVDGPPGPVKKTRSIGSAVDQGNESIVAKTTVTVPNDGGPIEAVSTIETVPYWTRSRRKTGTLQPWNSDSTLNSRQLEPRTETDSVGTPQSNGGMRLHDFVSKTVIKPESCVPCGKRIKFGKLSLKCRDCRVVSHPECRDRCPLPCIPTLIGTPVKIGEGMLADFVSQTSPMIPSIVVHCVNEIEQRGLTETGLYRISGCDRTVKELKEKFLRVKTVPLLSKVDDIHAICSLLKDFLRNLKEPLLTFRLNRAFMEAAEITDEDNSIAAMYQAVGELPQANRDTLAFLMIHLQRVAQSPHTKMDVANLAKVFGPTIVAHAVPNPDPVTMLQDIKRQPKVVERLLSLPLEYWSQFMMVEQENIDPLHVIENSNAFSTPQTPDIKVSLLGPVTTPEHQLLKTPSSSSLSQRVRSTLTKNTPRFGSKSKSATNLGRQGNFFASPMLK

inhibition, inactive:
CC1c2[nH]c3ccccc3c2CCN1S(C)(=O)=O (configuration not stated) 1.37%
Cc1ccc2cc(/C=N/NC(=O)c3ccc(F)cc3)c(Cl)nc2c1 5.25%
Cc1ccccc1NS(=O)(=O)c1cc(C(=O)Nc2cccc([N+](=O)[O-])c2)ccc1C 8.26%
O=C(Nc1cccc(-c2cccc(Cl)c2)c1)C1CCN(Cc2ccccn2)CC1 2.6%
CC(NS(=O)(=O)CCNC(=O)c1ccccc1)c1ccccc1 (configuration not stated) 4.33%
CC(=O)Nc1ccc(S(=O)(=O)N[C@@H](C)C(=O)OCC(=O)c2ccc(Br)s2)cc1 16.7%
CCn1nnnc1Oc1ccc(Cl)cc1 1.61%
Cc1nnc(C)n1/N=C/c1ccc(C(=O)O)cc1 7.46%
Oc1ccccc1/C=N/n1c2ccccc2c2ccccc21 8.39%
Cc1cc(C)n(-c2nnc(C)n2/N=C/c2ccco2)n1 2.53%
S=c1[nH]nc(-c2cccnc2)n1/N=C/C=C/c1ccco1 21.5%
Cc1ccc(CN2CCN(/N=C/c3ccc(C(=O)O)cc3)CC2)cc1 8.13%
COc1cccc(/C=N/n2c(SC)nnc2-c2ccccc2)c1O 22.8%
S=c1[nH]nc(-c2ccccc2)n1/N=C/C=C/c1ccco1 30.9%
C(=N/n1c2ccccc2c2ccccc21)/c1ccco1 14.3%
NC(=O)COC(=O)c1cccc(S(=O)(=O)N2CCN(c3ccccc3)CC2)c1 7.91%
Cc1ccc(OCC(=O)NNC(=O)c2ccc(NC(=O)C3CC3)cc2)c(C)c1 7.97%
CC(=O)c1cccc(NS(=O)(=O)c2c(C)n[nH]c2C)c1 7.62%
CC(=O)Nc1ccc2c(c1)N(S(=O)(=O)c1cccs1)CCC2 4.49%
CC(C)OCCCNC(=O)c1ccc(CS(=O)(=O)Cc2ccccc2F)o1 3.97%
Cc1nc(N2CCN(c3ccccc3)CC2)nc2c1C(=O)CCC2 5.63%
CCN1C(=O)/C(=C/c2c(C)nn(C)c2C)SC1=S 0.43%
O=C(O)c1ccc(Nc2ncnc3ccccc23)cc1 7.58%
Cc1cccc(NC(=O)CNC(=O)COC(=O)c2ccco2)c1C -0.7%
c1ccc(C[C@H]2CN=C(Nc3ccccc3)N2CC2CCCCC2)cc1 3.05%
Cc1ccccc1-n1nc(C(=O)O)cc1-c1ccccc1 3.4%
O=C(NCCc1ccccc1)c1ccc(-c2ccccc2Cl)o1 5.22%
Cc1nnc(C)n1/N=C/C=C/c1ccccc1 1.05%
S=c1[nH]nc(-c2cccnc2)n1/N=C/C=C/c1ccccc1 5.39%
Cc1nnc(C)n1/N=C/c1ccccc1 6.18%
Cc1ccc(/C=N/n2c(-c3ccncc3)n[nH]c2=S)cc1 5.7%
CC1CCN(C(=O)C2CCN(S(=O)(=O)c3cccs3)CC2)CC1 6.45%
CCc1cc(C(=O)N2CCCC(C(=O)c3cccc(OC(C)C)c3)C2)n(C)n1 (configuration not stated) 9.3%
Cc1ccc2c(CC(=O)N3CCN(S(=O)(=O)c4ccccc4)CC3)coc2c1 5.1%
N#Cc1ccccc1S(=O)(=O)N1CCN(C(=O)CCc2ccccc2)CC1 6.33%
COc1ccc2c(CC(=O)N3CCN(S(=O)(=O)c4ccc(F)cc4)CC3)coc2c1 1.15%
N#Cc1ccccc1S(=O)(=O)N1CCN(C(=O)Cc2n[nH]c(=O)c3ccccc23)CC1 1.94%
CCCn1c(N2CCN(C(=O)/C=C/C(=O)O)CC2)nc2ccccc21 10.8%
NC(=O)COC(=O)CCSc1ccc(Cl)cc1 5.12%
COC/C=C/C1=CC2=CC(=O)C(C)(OC(=O)c3cnc4ccccc4n3)C(=O)C2=CN1Cc1ccco1 (configuration not stated) 11%
COc1nonc1NC(=O)CSc1nc2ccccc2[nH]1 9.74%
Oc1cccc(Nc2c3ccccc3nc3ccccc23)c1 16.7%
c1ccc(Nc2cccc(Nc3ccccc3)c2)cc1 19.8%
OC1(CC#CCN2CCCCC2)c2ccccc2-c2ccccc21 11.1%
O=C(c1ccco1)N1N=C2CCCCCC2C1(O)C(F)(F)F (configuration not stated) 1.94%
Cc1ccc(OCCOCCN2CCN(C)CC2)c([N+](=O)[O-])c1 31.9%
C=CCNCCCCOc1ccc(C)cc1[N+](=O)[O-] 14%
Cc1ccc(OCCN2CCNCC2)c([N+](=O)[O-])c1 21.6%
Cc1ccc(OCCOCCNC(C)(C)C)c([N+](=O)[O-])c1 29.6%
Cc1cc(C)n(CCCN2CCC(C(=O)Nc3cccc(-c4cccc(F)c4)c3)CC2)n1 11.5%
Cc1ccccc1C(=O)NC1CC2CCCC(C1)N2Cc1ccccc1Cl (configuration not stated) 11.5%
Cc1c(C(=O)NCC(c2ccco2)N(C)C)oc2c(Cl)cccc12 (configuration not stated) 5.84%
COc1cc2c(cc1OC)C1=C(C#N)CC/C(=N\S(=O)(=O)c3cccc(Cl)c3)N1CC2 4.99%
CC(C)CNC(=O)CN1C(=O)NC2(CCc3ccccc32)C1=O (configuration not stated) 10.8%
CCN1C(=O)/C(=C/C=C2/CCCN2C)OC1=S 5.72%
CN1CCS/C1=C\C=C1/SC(=S)N(CC(=O)O)C1=O 16.9%
CN1C(=O)/C(=C\C=C2/CCCN2C)N(C)C1=S 28.8%
CN1C(=O)/C(=C/C=C2\SCCN2C)OC1=S 8.62%
Cc1ccc(S(=O)(=O)N2CCN(CN3C(=O)CC4(CCCC4)C3=O)CC2)cc1 1.32%
COc1cc(/C=N/n2c(C3CCCCC3)n[nH]c2=S)cc(OC)c1O 15.8%
COc1cc(/C=N/n2c(C3CCCCC3)n[nH]c2=S)cc(Br)c1O 12.6%
COc1cc(/C=N/n2nnnc2N)ccc1OC(C)=O 23.6%
C=CCOc1ccc(/C=N/n2nnnc2N)cc1OC 12.5%
CCOc1ccc(/C=N/n2nnnc2N)cc1OCC 9.77%
COc1ccc(/C=N/n2nnnc2N)cc1OC 8.91%
O=C(/C=C\c1ccco1)NC(=S)Nc1ccccc1O 15.2%
COc1cccc(NC(=S)NC(=O)c2cccnc2)c1 13.8%
CN(C)C1=NCCN1CCCC1CCCC1 4.05%
CC(C)N(Cc1nccn1C)C(=O)C1CCC(=O)N(CCc2ccccc2)C1 (configuration not stated) 12.2%
Cc1ccc(/C(N)=N/OC(=O)CCCc2ccccc2)cc1 7.16%
CCOC(=O)Nc1c(C(=O)OC)[nH]c2cccc(OC)c12 9.48%
COc1ccc2c(N)c(C(=O)NN)[nH]c2c1 27.6%
COC(=O)c1cc(S(=O)(=O)NC2CCC(C)CC2)cn1C (configuration not stated) 0.48%
Cc1ccc(OCCC(=O)OCC(=O)NC(=O)NCc2ccccc2)cc1 3.66%
CN=c1scc(C)n1/N=C/c1ccc2c(c1)OCO2 18.6%
CCN=c1scc(C)n1/N=C/c1ccsc1 25.8%
CN=c1scc(C)n1/N=C/c1ccc(O)c(O)c1O -36.1%
Cc1ccc(CN2CCN(/N=C/c3ccc(O)c(O)c3)CC2)cc1 31.8%
Cc1nnc(C)n1/N=C/c1ccc(O)cc1 13%
CN=c1scc(-c2cccs2)n1/N=C/c1ccccc1O 23.1%
Cn1nnnc1SCCNCc1cccnc1 -1.39%
COC(=O)c1ccc(NC(=O)C(=O)N2CCN(C(=S)Nc3cccc(OC)c3)CC2)cc1 7.83%
Cc1ccc(C)c(C(=O)C(C)Sc2nc3nn(-c4ccccc4)c(=O)c-3c3n2CCCCC3)c1 (configuration not stated) -2.59%
Cc1ccc2nsnc2c1NC(=O)COc1ccccc1F 11.1%
O=C(/C=C/c1ccco1)NC(=S)Nc1ccccc1 10.7%
CC(=O)c1ccc(NC(=S)NC(=O)/C=C/c2ccco2)cc1 21.8%
O=C(O)CCCCCNC(=O)/C=C/c1ccco1 5.1%
O=C(/C=C/c1ccco1)NCCc1ccccc1 6.75%
COc1ccccc1OCC(=O)Nc1cc(C(F)(F)F)ccc1-n1cncn1 0.07%
COc1cccc(C#Cc2c(C=O)n(C)c3ccccc23)c1 8.82%
Cc1cn(CC(=O)NCc2ccc(N(C)C)cc2)c(=O)[nH]c1=O 11.4%
CCOc1ccc(CNC(=O)c2ccc3c(c2)N(CC)CCS3)cc1 14%
Nc1cc(C(=O)O)ccc1Nc1ccccc1 25.7%
Nc1cccc(Nc2ccccc2)c1 8.97%
O=C(O)c1ccccc1Nc1cccc(C(F)(F)F)c1 8.9%
c1ccc(Nc2cccc3c(Nc4ccccc4)cccc23)cc1 8.14%
Nc1cc(C(F)(F)F)ccc1Nc1ccccc1 6.27%
Nc1ccc(Nc2ccccc2N)cc1 24.3%
CCOc1cc(N2CCOCC2)c(OCC)cc1NC(=O)COC(=O)c1ccc(Cl)nc1 1.55%
O=C(Nc1cccc(-c2csc(Nc3ccc(Cl)cc3)n2)c1)c1ccccc1 2.45%
N#Cc1c(-c2ccccc2)cc(C2CC2)nc1SCC(=O)O 12.8%
COc1cc(/C=N\Nc2nncn2N)ccc1OC(C)=O -4.26%
COc1ccc(OC)c(/C=N/Nc2nncn2/N=C/c2cc(OC)ccc2OC)c1 6.03%
COc1ccc(/C=N/Nc2nn3cnnc3c3ccccc23)cc1 13.1%
Oc1cccc(/C=N/Nc2nn3cnnc3c3ccccc23)c1 24.6%
COc1cccc(/C=N/Nc2nn3cnnc3c3ccccc23)c1 19.3%
COc1cccc(/C=N/Nc2nn3cnnc3c3ccccc23)c1O 7.65%
